# In PubChem BioAssay (NCI):
# Where “and” joins values, the source holds several entries; their conditions need not be identical. Identical values can stand only once. Compounds without any hit were thinned out: in the full panel of roughly 83,000, 20% have a hit.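 Results are percent growth after 48 hours of single-concentration exposure. 100 means growth as in untreated cells, lower positive values show inhibition; negative values down to -100 show cell death.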 Calls of active or inactive are those of the source. Rule for the calls: active = growth percent below 10; inactive = the rest.
# Columns and labels:
# Test in all cases: NCI-60 one-dose screen, 48 h (100 = growth as untreated, 0 = no growth, -100 = all killed)
# Details in all cases: 10 µM unless noted
# SK-MEL-2 melanoma = system: SK-MEL-2 melanoma
# EKVX NSCLC = system: EKVX NSCLC
# SN12C renal = system: SN12C renal
# UO-31 renal = system: UO-31 renal
# TK-10 renal = system: TK-10 renal
# ACHN renal = system: ACHN renal
# CAKI-1 renal = system: CAKI-1 renal
# A498 renal = system: A498 renal
# CCRF-CEM leukemia = system: CCRF-CEM leukemia
# MOLT-4 leukemia = system: MOLT-4 leukemia
# SR leukemia = system: SR leukemia
# RPMI-8226 leukemia = system: RPMI-8226 leukemia
# OVCAR-8 ovarian = system: OVCAR-8 ovarian
# OVCAR-5 ovarian = system: OVCAR-5 ovarian
# OVCAR-4 ovarian = system: OVCAR-4 ovarian
# SK-OV-3 ovarian = system: SK-OV-3 ovarian
# IGROV1 ovarian = system: IGROV1 ovarian
# OVCAR-3 ovarian = system: OVCAR-3 ovarian
# HS 578T breast = system: HS 578T breast
# NCI/ADR-RES ovarian = system: NCI/ADR-RES ovarian
SMILES,growth (SK-MEL-2 melanoma),growth (EKVX NSCLC),growth (SN12C renal),growth (UO-31 renal),growth (TK-10 renal),growth (ACHN renal),growth (CAKI-1 renal),growth (A498 renal),growth (CCRF-CEM leukemia),growth (MOLT-4 leukemia),growth (SR leukemia),growth (RPMI-8226 leukemia),growth (OVCAR-8 ovarian),growth (OVCAR-5 ovarian),growth (OVCAR-4 ovarian),growth (SK-OV-3 ovarian),growth (IGROV1 ovarian),growth (OVCAR-3 ovarian),growth (HS 578T breast),growth (NCI/ADR-RES ovarian)
Cc1cnc(C(=O)NNc2nc3sc4c(c3c(=O)[nH]2)C(C)CCC4)cn1 (stereo not given),24.7% (inactive),23.5% (inactive),26% (inactive),4.88% (active),33.5% (inactive),11.8% (inactive),6.98% (active),33.9% (inactive),11.8% (inactive),15.7% (inactive),21.4% (inactive),29.3% (inactive),15.3% (inactive),34.7% (inactive),22.1% (inactive),16.2% (inactive),14.5% (inactive),31.5% (inactive),46.8% (inactive),11.7% (inactive)
COc1ccc(-c2cc(=O)c3c(O)cc(O)cc3o2)cc1,116% (inactive),103% (inactive),102% (inactive) and 82% (inactive),-74.8% (active) and 92.7% (inactive),119% (inactive) and 104% (inactive),97.5% (inactive) and 97.2% (inactive),108% (inactive) and 105% (inactive),97.5% (inactive),94.2% (inactive) and 86.6% (inactive),76.4% (inactive) and 85.6% (inactive),59.9% (inactive) and 69.1% (inactive),87.6% (inactive) and 87.3% (inactive),103% (inactive) and 90.2% (inactive),112% (inactive) and 130% (inactive),118% (inactive) and 102% (inactive),112% (inactive) and 135% (inactive),125% (inactive) and 113% (inactive),112% (inactive) and 81% (inactive),120% (inactive) and 97% (inactive),99.6% (inactive) and 99.1% (inactive)
CCCN1C(=O)/C(=c2\sc3n(c2=O)NC2C(N=3)N(CC)C(=O)N2CC)c2ccccc21 (stereo not given),68.6% (inactive),55.7% (inactive),38.1% (inactive),46.7% (inactive),86% (inactive),47.5% (inactive),40.7% (inactive),29% (inactive),25.1% (inactive),38% (inactive),30.6% (inactive),45.5% (inactive),35.7% (inactive),39.6% (inactive),63% (inactive),63.6% (inactive),38.9% (inactive),9.19% (active),27.8% (inactive),8.06% (active)
N#Cc1ccccc1OCC(=O)Nc1nc2c(s1)COc1ccccc1-2,88.7% (inactive),86.7% (inactive),96.2% (inactive),72.4% (inactive),140% (inactive),102% (inactive),99.2% (inactive),130% (inactive),96% (inactive),77.5% (inactive),-19.5% (active),96.8% (inactive),106% (inactive),85.4% (inactive),99.1% (inactive),94.7% (inactive),-3.12% (active),110% (inactive),99.7% (inactive),104% (inactive)
O=c1c2c([nH]c3ccccc13)CCCC2,103% (inactive) and -12% (active),103% (inactive),95.8% (inactive) and 56.5% (inactive),87.6% (inactive) and 50.4% (inactive),104% (inactive) and 62.2% (inactive),96.5% (inactive) and 57.9% (inactive),98.6% (inactive) and 54.6% (inactive),102% (inactive) and 49.1% (inactive),-32.1% (active) and 37.1% (inactive),83.4% (inactive) and 34.7% (inactive),87.9% (inactive) and 10.9% (inactive),87.2% (inactive) and 38.6% (inactive),99.8% (inactive) and 40.5% (inactive),91.3% (inactive) and 78.2% (inactive),100% (inactive) and 68.5% (inactive),104% (inactive) and 44.2% (inactive),111% (inactive) and 44.1% (inactive),118% (inactive) and -8.45% (active),98.2% (inactive) and 72.4% (inactive),104% (inactive) and 22.2% (inactive)
COc1ccc(/C=N\Nc2nc(SCC(C)C)nc(-c3ccc(OC)cc3)c2C#N)cc1,87% (inactive),35.1% (inactive),2.1% (active),-53.5% (active),-54.7% (active),-71.7% (active),9.54% (active),-7.9% (active),38.6% (inactive),30.2% (inactive),50.3% (inactive),54.6% (inactive),39.2% (inactive),55.5% (inactive),-60.3% (active),-16.6% (active),-16.3% (active),9.64% (active),8.52% (active),42.2% (inactive)
CC(=O)N1N=C(c2ccc(F)cc2)CC1c1sc(N(C)Cc2ccccc2)nc1Cl (stereo not given),96.1% (inactive),87.4% (inactive),106% (inactive),74.6% (inactive),112% (inactive),102% (inactive),83.9% (inactive),104% (inactive),96.4% (inactive),99.7% (inactive),94.6% (inactive),75.2% (inactive),105% (inactive),109% (inactive),88.7% (inactive),101% (inactive),96% (inactive),101% (inactive),109% (inactive),92% (inactive)
